± gives the standard deviation of the averaged measurements.
How the values were obtained:
[1] = tested on: E18 rat cortical neuron-glia co-culture; experiment: fiber score / MBP score (myelination specific beyond OL differentiation) (ratio); higher = more myelination-specific MBP alignment; conditions: treatment time: 8 days (DIV5-DIV13)
Outline: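 Reported values are fiber score (continuous MBP fiber length per Olig2+ nucleus) divided by MBP score (thresholded MBP area × intensity per Olig2+ nucleus). They come from primary E18 rat cortical co-cultures treated with library compounds at 1 or 5 µM in myelination medium from DIV5 to DIV13, then fixed in 4 % paraformaldehyde, immunostained for MBP and Olig2 with DAPI, and analysed over four 10X fields per well in duplicate wells.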

[2] = tested on: E18 rat cortical neuron-glia co-culture; experiment: myelination (MBP fiber length per Olig2+ nucleus), % of 1 µM DAPT response (DMSO = 0) (% of DAPT); higher = more myelination, active = 50 or more; conditions: treatment time: 8 days (DIV5-DIV13)
Outline: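 Rat cortical co-cultures from E18 tissue were dissociated with papain and plated at 20,000 cells/well on 96-well plates coated with poly-d-lysine/laminin. From DIV5 to DIV13, library compounds were added at 1 or 5 µM in myelination medium. After fixation in 4 % paraformaldehyde, cultures were immunostained for MBP and Olig2 and counterstained with DAPI, and four 10X fields were analysed in each of duplicate wells. The myelination value is the length of continuous straight MBP fibers per Olig2+ nucleus, normalised so that 0.1 % DMSO is 0 and a 1 µM positive control is 100.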

Row | Structure (SMILES) | fiber score / MBP score ([1]; 1 µM) | fiber score / MBP score ([1]; 5 µM) | myelination ([2]; 1 µM) | myelination ([2]; 5 µM)
1 | c1ccc2c(c1)CCCC2C1=NCCN1 (stereo not given) [Tyzine] | 0.783 | 0.873 | -6.18 (inactive) | -2.07 (inactive)
2 | CNCC[C@@H](Oc1ccccc1C)c1ccccc1 [Atomoxetine] | 0.774 | 0.721 | -18.6 (inactive) | -17.2 (inactive)
3 | COc1cc(Cc2cnc(N)nc2N)cc(OC)c1OC [Trimethoprim] | 0.828 | 1.18 | -9.76 (inactive) | 5.27 (inactive)
4 | Cc1cn([C@H]2C[C@H](N=[N+]=[N-])[C@@H](CO)O2)c(=O)[nH]c1=O [Zidovudine] | 0.929 | 0.666 | 11.9 (inactive) | -21.5 (inactive)
5 | O=C(NCCN1CCOCC1)c1ccc(Cl)cc1 [Moclobemide] | 0.601 | 0.881 | -22.1 (inactive) | -5.22 (inactive)
6 | COC(=O)C1=C(C)NC(C)=C(C(=O)OCCN(C)Cc2ccccc2)C1c1cccc([N+](=O)[O-])c1 (stereo not given) [Nicardipine] | 0.629 | 0.824 | -8.17 (inactive) | -21.2 (inactive)
7 | C=CC[C@@H]1/C=C(\C)C[C@H](C)C[C@H](OC)[C@H]2O[C@@](O)(C(=O)C(=O)N3CCCC[C@H]3C(=O)O[C@H](/C(C)=C/[C@@H]3CC[C@@H](O)[C@H](OC)C3)[C@H](C)[C@@H](O)CC1=O)[C@H](C)C[C@@H]2OC [Tacrolimus] | 0.687 | 0.587 | -24.6 (inactive) | -22.8 (inactive)
8 | O=S(=O)(O)CCS [Mesna] | 0.768 | 0.877 | 1.33 (inactive) | -6.97 (inactive)
9 | CC(C)(C)C(O)/C=C/c1ccc2c(c1)OCO2 (stereo not given) [Stiripentol] | 0.738 | 0.84 | -11.3 (inactive) | -6.09 (inactive)
10 | C[C@@H](O)[C@H]1C(=O)N2C(C(=O)O)=C(S[C@@H]3CN[C@H](C(=O)N(C)C)C3)[C@H](C)[C@H]12 [Meropenem] | 0.99 | 0.804 | 2.11 (inactive) | -19.5 (inactive)
11 | c1ccc(-c2ccc(C(c3ccccc3)n3ccnc3)cc2)cc1 (stereo not given) [Bifonazole] | 0.241 | 1.22 | -18.8 (inactive) | -26.8 (inactive)
12 | O=c1c(O[C@@H]2O[C@H](CO)[C@@H](O)[C@H](O)[C@H]2O)c(-c2ccc(O)c(O)c2)oc2cc(O)cc(O)c12 [Isoquercitrin] | 1.09 | 0.826 | 1.55 (inactive) | -11.7 (inactive)
13 | CC1(C)S[C@@H]2[C@H](NC(=O)[C@H](N)c3ccc(O)cc3)C(=O)N2[C@H]1C(=O)O [Amoxicillin] | 0.764 | 0.761 | -18.6 (inactive) | -33.3 (inactive)
14 | Cc1nc2n(c(=O)c1CCN1CCC(c3noc4cc(F)ccc34)CC1)CCCC2 [Risperidone] | 0.936 | 0.565 | -7.71 (inactive) | -15.1 (inactive)
15 | Cc1cc(NS(=O)(=O)c2ccc(N)cc2)no1 [Sulfamethoxazole] | 0.955 | 0.803 | -3.29 (inactive) | -5.03 (inactive)
16 | CO[C@H]1/C=C/O[C@@]2(C)Oc3c(C)c(O)c4c(O)c(c(/C=N/N5CCN(C)CC5)c(O)c4c3C2=O)NC(=O)/C(C)=C\C=C\[C@H](C)[C@H](O)[C@@H](C)[C@@H](O)[C@@H](C)[C@H](OC(C)=O)[C@@H]1C [Rifampicin] | 0.964 | 0.704 | 12.6 (inactive) | -2.96 (inactive)
17 | CN1CCN(CCCN2c3ccccc3Sc3ccc(Cl)cc32)CC1 [Prochlorperazine] | 0.297 | 1.56 | -45.4 (inactive) | -29.6 (inactive)
18 | COc1ccc(-c2cc(=O)c3c(OC)c(OC)c(OC)c(OC)c3o2)cc1OC [Nobiletin] | 1.28 | 1.16 | -36.3 (inactive) | -46.5 (inactive)
19 | O=C(CCNNC(=O)c1ccncc1)NCc1ccccc1 [Nialamide] | 0.859 | 0.524 | -5.76 (inactive) | -19 (inactive)
20 | Cc1cn([C@H]2C=C[C@@H](CO)O2)c(=O)[nH]c1=O [Stavudine] | 0.646 ± 0.15 | 0.637 ± 0.27 | -12.8 (inactive) | -8.63 (inactive)
21 | CCCSc1ccc2[nH]c(NC(=O)OC)nc2c1 [Albendazole] | 0.797 | 0.0787 | 112 | -37.4 (inactive)
22 | Nc1nc(N)nc(-c2cc(Cl)ccc2Cl)n1 [Irsogladine] | 0.913 | 0.877 | -14.2 (inactive) | -20.9 (inactive)
23 | COc1cc(CNC(=O)CCCC/C=C\C(C)C)ccc1O [Zucapsaicin] | 0.875 | 1.51 | -19.7 (inactive) | 98.2 (active)
24 | NC(=O)c1cccnc1 [Niacinamide] | 0.96 | 0.901 | -7.93 (inactive) | -4.86 (inactive)
25 | C[C@H]1O[C@@H](O[C@H]2[C@@H](O)C[C@H](O[C@H]3[C@@H](O)C[C@H](O[C@H]4CC[C@@]5(C)[C@H](CC[C@@H]6[C@@H]5C[C@@H](O)[C@]5(C)[C@@H](C7=CC(=O)OC7)CC[C@]65O)C4)O[C@@H]3C)O[C@@H]2C)C[C@H](O)[C@@H]1O [Digoxin] | 1.37 | 1.46 | 34 (inactive) | 68.2

— the supplement of paper PMC4840960
